# From PubChem
# HT1080NT lethal: kills 2HG-producing HT-1080-NT fibrosarcoma cells; HT-1080-NT fibrosarcoma viability, CellTiter-Glo ATP luminescence, 48 h; Potency, µM (highest dose often 46.1 µM), for inactives: top-dose activity, negative = less viability, hits mostly cytotoxic; 360,000 compounds, 1.6% hits; AID 686970;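 further: NT is the 2HG producing partner of a matched IDH1 knockdown line; potency means the concentration at half of the fitted maximal effect; 0% = DMSO-treated cells and -100% = media-only wells without cells; nearly all actives have a fitted effect of over 55% in size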
#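 Fibrosarcoma NT cells, 750 per well in 5% FBS RPMI, were exposed to compound for 48 hours. Viability: CellTiter-Glo luminescence.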
# DT40 TDP1 CPT: growth inhibition of DT40 Tdp1-/-;hTDP1 cells with camptothecin (screen for TDP1 inhibitors); chicken DT40 Tdp1-/-;hTDP1 cells + 20 nM CPT, ATP luminescence, 48 h; Potency, µM (doses to about 46.2 µM), for the others: at the top dose activity change, negative = growth inhibition, usual class: inhibitors; 420,000 compounds, 12% hits; AID 686979; further: potency means the concentration at half of the fitted maximal effect; nearly all actives have a fitted effect of over 55% in size
#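 Cell growth measured by CellTiter-Glo luminescence after a minimum 48 h, 37 C compound exposure with 20 nM CPT in Tdp1-knockout DT40 cells stably expressing hTDP1, seeded 400/well; qHTS titration format.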
# HT1080 IDH1KD tx: toxicity to HT-1080 IDH1 knockdown cells (counter line). HT-1080 IDH1 knockdown viability, ATP luminescence, 48 h. Potency, µM (series often up to 46.1 µM), without a hit: top-dose activity, negative = toxicity, usual class: cytotoxic. AID 686971. 360,000 compounds, 2% hits;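 further: potency means the concentration at half of the fitted maximal effect; 0% = DMSO wells and -100% = cell-free medium wells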
#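 IDH1KD HT-1080 cells, 750/well, RPMI + 5% FBS; compound pinned after 2 h settling; 48 h, 37 °C; CellTiter-Glo luminescence; % activity normalised to DMSO and no-cell wells; curves fitted, classed by r2 and efficacy.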
# IL1B secr inh: blocks inflammasome-driven IL-1 beta release. 360,000 compounds, 4.7% hits. THP-1 LPS/ATP IL-1B secretion, AlphaLISA, 16 h; hits give low values. activity change, % at 57.5 µM; in the data active means activity change below about -50%; inconclusive means mostly about -30% to -49%
#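 Secreted IL-1B measured by AlphaLISA bead assay after 16 h compound exposure of THP-1 cells; compounds (final up to 57.5 uM) added 1 h before LPS (250 ng/mL) and ATP (1.25 mM) stimulation; lower signal means less secretion.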
# DT40 TDP1 no CPT: qHTS for Inhibitors of human tyrosyl-DNA phosphodiesterase 1 (TDP1): qHTS in cells in absence of CPT; Potency, µM (titrated, usually from 46.2 µM), for the others: at the top dose activity change, negative = growth inhibition, hits mostly inhibitors; 420,000 compounds, 15% hits; DT40 Tdp1-/- hTDP1 cells, no CPT, ATP luminescence, 48 h; AID 686978, 2013; further: potency means the concentration at half of the fitted maximal effect; nearly all actives have a fitted effect of over 55% in size
#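 Growth of hTDP1-complemented DT40 Tdp1-knockout cells is measured by ATP luminescence after at least 48 hr compound exposure at 37 °C, with DMSO substituting for the 20 nM CPT used in the parallel screen.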
# An asterisk follows results filed as active; u = inconclusive; x = no result given; ! = a repeat was not active. This is a sample that favours compounds with a hit; in the whole collection about 19% have one here. Unless noted, the call rests on the fitted dose curve; in most records, active means well fitted curve in the direction sought with a large enough effect; inconclusive means small, poorly fitted or top-dose-only effect, or another doubt; inactive means no such curve, though single readings can be large; an effect the other way counts as inactive or inconclusive. Unless noted, on the % scale 0 is the no-effect control and ±100 the full control effect.
SMILES,HT1080NT lethal,DT40 TDP1 CPT,HT1080 IDH1KD tx,IL1B secr inh,DT40 TDP1 no CPT
CC/C(=N\NC(=O)c1ccc(-c2ccccc2)cc1)C12CC3CC(CC(C3)C1)C2,-11%,-14%,-10%,12,13µM*
Cc1cccc(C(=O)N2CCC(=O)N([C@H](COCc3cccc(C(F)(F)F)c3)Cc3ccccc3)CC2)c1,u,u,u,-1,16µM*
Cn1ccc(C(=O)NCC2CCC3(CCN(Cc4ccc(F)cc4F)CC3)O2)n1 (configuration not stated),x,-12%,x,x,-6%
COc1ccc(Cn2c(=O)c3cccnc3n(CC(=O)Nc3ccc(C)c(F)c3)c2=O)cc1,x,-17%,x,x,u
CCOC(=O)c1c(NC(=O)COC(=O)c2ccc(O)cc2)sc(C(=O)N(C)C)c1C,-1%,u,-5%,-1,23µM*
Cc1ccc(NC(=O)c2cnn(-c3ccccc3)c2NC(=O)c2ccco2)cc1,1%,13µM*,14%,-17,u
CC(C)OCCCNC(=O)c1ccc2c(c1)S(=O)(=O)c1ccccc1C2=O,2%,-8%,16%,-1,u
CCC(C)(C)NC(=O)C(C(C)C)N(CC1CCCO1)C(=O)CNS(=O)(=O)c1ccc(F)cc1 (configuration not stated),10%,11%,0%,-6,-2%
CC1=NN(c2ccccc2)C(=O)/C1=C/N(C)C,-11%,u,-6%,9,4%
Clc1ccc(Nc2nc(-c3ccccc3)c3ccccc3n2)c(Cl)c1,x,-9%,x,x,-1%
O=C(NCC1CCCO1)c1cc2c([nH]c3ccccc32)c(-c2cccc(Br)c2)n1 (configuration not stated),-14%,2.6µM*,-13%,u,2.9µM*
COc1ccc(NC2CCCN(Cc3cccc4cnccc34)C2)cc1OC (configuration not stated),-6%,u,-2%,13,21µM*
O=C1CC(NS(=O)(=O)c2cccnc2)CN1c1ccccc1 (configuration not stated),8%,-24%,2%,1,u
CC(C)OC(=O)c1c(F)c(F)c(N2CCOCC2)c(F)c1F,16%,-9%,u,-27,-12%
CC(=O)c1c(C)oc2c1cc(NS(=O)(=O)c1ccc(C(C)(C)C)cc1)c1ccccc12,x,u,x,x,21µM*
CC1CCCN(CCCNC(=O)C2CCC(CNS(=O)(=O)c3cccc4nsnc34)CC2)C1 (configuration not stated),-1%,-21%,-1%,u,-10%
O=C(CCS(=O)(=O)c1ccccc1)Nc1cccc(-c2nc3ccccc3s2)c1,-12%,u,-29%,103,18µM*
Cc1ccccc1C(=O)N1CCN(c2ccc(NC(=O)c3cccc(OC(C)C)c3)cc2)CC1,0%,3.7µM*,11%,-1,3.3µM*
COc1ccc(S(=O)(=O)N/N=C(/C)c2cccc(NC(=O)c3ccccc3Cl)c2)cc1,-1%,13%,4%,u,14%
c1ccc(OCCn2cnc3ccccc32)cc1,3%,u,16%,-4,u
Nc1c(C(=O)N2CCCC2)sc2nc3c(cc12)CCCCCC3,7%,u,3%,-19,u
COC(=O)c1cccc(NC(=O)Cc2nc(-c3ccccc3)sc2-c2ccc(C)cc2)c1,0%,u,0%,13,18µM*
Fc1ccc(C(c2nnnn2Cc2cccs2)N2CCN(C3CCCCC3)CC2)cc1 (configuration not stated),-16%,u,-1%,u,21µM*
Cc1noc(C)c1-c1ccc2ncnc(NCc3cccnc3)c2c1,x,9.2µM*,x,x,u
COc1cccc(C(=O)Nc2ccc(-c3nnc(-c4ccco4)o3)cc2)c1,-16%,u,u,-19,10µM*
SMILES,HT1080NT lethal,DT40 TDP1 CPT,HT1080 IDH1KD tx,IL1B secr inh,DT40 TDP1 no CPT
CC(C)NC(=O)C1(C)CCN1C(=O)c1ccccc1 (configuration not stated),29%,-14%,0%,3,1%
O=C(c1ccccc1)n1c(=O)cc[nH]c1=O,5%,-5%,0%,0,-5%
Cc1cc(C)cc(-n2ccnc2SCC(=O)Nc2ccc(C)c(Cl)c2)c1,x,16µM*,x,x,18µM*
CN(C)c1ccc(/C=N/N2C(=S)SC(C)(C)C2N(O)C(=O)Nc2ccc([N+](=O)[O-])cc2)cc1 (configuration not stated),-14%,u,u,u,u
COc1cccc(-c2nnc(-c3ccc(C)o3)o2)c1,15%,7%,9%,-2,-11%
COc1cc(OC)cc(C2=Cc3ccc(OC)cc3C(CC(C)=O)N2c2ccc(C#CC3(O)CCCCC3)cc2)c1 (configuration not stated),-17%,u,-24%,-24,21µM*
CN(C)c1ccc(/C=C/c2ccnc3ccc4ccccc4c23)cc1,x,0.14µM*,x,x,0.13µM*
Cc1cc(C)c(NC(=O)C(=O)NCCc2csc(-c3ccc(F)cc3)n2)c(C)c1,x,18µM*,x,x,16µM*
COc1cc2nc(N3CCCN(C)CC3)nc(N3CCN(C)CC3)c2cc1OC,-14%,14µM*,-11%,x,16µM*
CCCN1CNc2c(c(=O)[nH]c(=S)n2CCc2cc(Cl)cc(Cl)c2)C1,u,5.6µM*,u,x,4µM*
COc1cc2c(cc1O)C(Cc1ccc(O)cc1)[N+](C)(C)CC2 (configuration not stated),x,6%,x,x,-3%
CSc1nccc(-c2nn(-c3ccc(C)cc3)ccc2=O)n1,u,7.3µM*,8.2µM*,146,5.8µM*
C=CCn1c(N)c(C(=O)NCc2ccco2)sc1=S,9%,1%,15%,u,-1%
Cc1ccsc1/C=N/NC(=O)c1nnn(-c2nonc2N)c1CSc1ccccc1,u,-25%,16%,6,16%
COc1ccc(NC(=O)Cn2c(SCc3ccc(C)cc3)nc3cccnc32)cc1OC,x,2.3µM*,x,x,1.6µM*
CC1(C)CC2c3cccc(C(=O)O)c3C(=O)N2c2c1ccc1ccccc21 (configuration not stated),2%,-6%,13%,42,-15%
